Experimental data reported in the supplement of paper PMC3334620.
In all, about 33,000 sequences were measured (“E-score (-0.5 to 0.5)”: median about -0.056, highest 2% from about 0.38 on). The full list was thinned out, with the highest values kept by preference.

Target: Stb4 (UniProt P50104)
Test: PBM E-score (8-mer binding enrichment) (E-score (-0.5 to 0.5)); higher = stronger / more preferred TF binding
Conditions: protein concentration: 200 nM; construct: GST-DNA-binding domain
Description: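 Universal 'all 10-mer' protein binding microarrays (Agilent AMADID 015681) probed with GST-tagged S. cerevisiae TFs (full-length or DBD) made by in vitro transcription/translation (PURExpress), about 100-200 nM. Bound TF was detected with fluorescent anti-GST. Each ungapped 8-mer (which stands for itself and its reverse complement) is scored by the PBM enrichment score (E-score), a modified Wilcoxon-Mann-Whitney statistic from -0.5 to +0.5, computed with the Universal PBM Analysis Suite. Scale: above 0.35 generally sequence-specific binding.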

Chain of UniProt P50104 (P50104 whole entry): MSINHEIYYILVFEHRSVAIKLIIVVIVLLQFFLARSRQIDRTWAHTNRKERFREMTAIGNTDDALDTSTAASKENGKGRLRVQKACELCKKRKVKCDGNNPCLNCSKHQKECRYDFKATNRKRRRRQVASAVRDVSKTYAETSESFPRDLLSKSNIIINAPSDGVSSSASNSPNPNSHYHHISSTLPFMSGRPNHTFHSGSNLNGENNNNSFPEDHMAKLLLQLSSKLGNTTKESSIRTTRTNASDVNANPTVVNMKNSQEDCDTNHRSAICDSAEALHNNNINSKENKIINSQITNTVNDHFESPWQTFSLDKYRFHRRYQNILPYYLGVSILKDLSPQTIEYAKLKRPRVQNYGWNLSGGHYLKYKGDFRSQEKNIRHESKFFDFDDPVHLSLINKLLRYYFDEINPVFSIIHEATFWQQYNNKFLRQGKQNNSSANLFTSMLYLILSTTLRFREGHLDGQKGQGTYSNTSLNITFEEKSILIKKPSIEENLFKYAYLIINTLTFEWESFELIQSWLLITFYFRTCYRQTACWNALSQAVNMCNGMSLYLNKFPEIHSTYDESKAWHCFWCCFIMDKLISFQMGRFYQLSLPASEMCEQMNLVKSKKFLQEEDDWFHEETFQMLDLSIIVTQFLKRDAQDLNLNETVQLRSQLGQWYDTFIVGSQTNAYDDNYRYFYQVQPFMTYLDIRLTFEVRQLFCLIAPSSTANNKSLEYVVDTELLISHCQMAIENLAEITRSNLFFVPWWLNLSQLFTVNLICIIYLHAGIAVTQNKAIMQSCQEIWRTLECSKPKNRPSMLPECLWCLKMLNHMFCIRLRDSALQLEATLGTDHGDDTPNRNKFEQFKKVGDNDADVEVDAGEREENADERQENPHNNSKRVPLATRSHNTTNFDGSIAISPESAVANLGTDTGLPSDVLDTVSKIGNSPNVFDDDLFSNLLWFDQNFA

Sequence | PBM E-score
AGCCCGAG | 0.231
GGAGGTAC | 0.112
TGCGGAAA | 0.299
CCGGATAA | 0.452
AGATCCCG | 0.407
GCTAGACC | -0.0645
GCTTCCGA | 0.473
GATCGGGA | 0.359
CTACGCCA | -0.271
CAGGAGTC | -0.0625
AATTCAAC | 0.015
CATCGGTA | 0.345
TGTCCGAA | 0.35
GTCGAACA | -0.044
CCGGCAGA | 0.286
ATTCCGTC | 0.285
ACGATTCT | -0.05
GTAAGTAC | 0.00926
CGTCCGAG | 0.257
AAAGCGTC | -0.194
AACGGCTA | 0.16
ACCGGACG | 0.146
ATCTTCCG | 0.436
TTTCGAAA | -0.307
CACAGATG | -0.0862

Sequence | PBM E-score
GCCCCGGA | 0.385
GTCAGAAA | -0.203
AGCCGGAA | 0.395
CGACATTA | 0.187
ACAGCTTC | 0.0141
CAGAATAA | -0.0851
CGGGCCCG | 0.419
GTCTCGTA | -0.115
GGCGGATA | 0.374
GGGGACAA | 0.109
ATTCGGAC | 0.373
ACGGAAGC | 0.337
CCCCGCTC | -0.0289
AGCCGGCA | 0.316
CATCCAGG | -0.178
CGAGCCGA | 0.399
AGCGGAAG | 0.335
ACTAGGAC | -0.0716
AATTTGCC | 0.0997
GATCCAAA | -0.0151
ATGGTCGC | -0.0565
CACGAGGA | -0.11
GGAAAGTA | 0.172
CCGAAAGG | 0.363
AACTCGCA | -0.278

Sequence | PBM E-score
GACCTTAA | -0.145
ACTGATAC | 0.0597
CCCGGAGC | 0.32
AACTCGGT | 0.286
CTTCCGTA | 0.379
AGATCGGC | 0.189
CTGACTGA | -0.239
CTAGGATA | -0.0673
CCCGCATC | 0.101
AATACCCT | 0.0669
GTGTGCAA | -0.127
AGCATCCT | 0.0794
AACCGTCT | 0.00908
TACCGGAA | 0.394
CCGGGTAG | 0.355
ACGAGATC | -0.0355
GAACCGTA | 0.0316
CTTCGGCC | 0.218
AAACAGTT | -0.0803
ACGAAGAG | -0.117
CCATGCGG | -0.0615
CCGATAAG | 0.269
ACCTAAAG | -0.0577
GTACTGAC | -0.0527
ACTCCGAA | 0.385

Sequence | PBM E-score
AACTCGCG | -0.00482
GTTCGGGA | 0.453
ACACGAGT | -0.0741
CGCGGATA | 0.4
ACCCGACG | 0.425
GAAAAGTC | -0.011
CGGAATCA | 0.388
GTTTGCGA | -0.155
ATCCGACC | 0.425
ATCTCGCA | -0.035
ACTCGGAG | 0.362
GATTCGCA | -0.0177
GCCTCGAA | -0.0521
GAGGAGGC | -0.196
CGGATCCC | 0.38
ACATAATA | -0.153
ATAGCCTC | -0.00394
AGGGAAGA | -0.277
AGTCGGAG | 0.226
AATAGGAG | -0.317
CCGGAAGC | 0.395
AACGGAAA | 0.393
GCGTCGAA | -0.0895
ACTTGACA | -0.05
GCCATGGC | -0.361

Sequence | PBM E-score
CAGCGCGG | 0.148
TCCCGAGA | 0.453
GAACGCGA | -0.0119
GACTAGCA | -0.114
CCTCCGGA | 0.307
AACCGAGA | 0.407
AAGCCGAG | 0.401
AATCTAAG | -0.107
AGGCTGGG | -0.236
ATCTATGG | -0.184
ACTCCTTA | -0.0987
GGAACCGA | 0.343
TGCGAACA | -0.144
ACCGGAGC | 0.244
CCGAGTTA | 0.34
AGTGTGAT | -0.0318
AGTATCAT | 0.0471
GGGTCGAC | 0.0843
ACGCTTTG | 0.035
GCTCCGAA | 0.4
ACTGCCCG | 0.123
TCTAGCAA | -0.0809
CCCATTCA | -0.0249
TGTAAGAA | 0.101
CTACTTGC | 0.104

Sequence | PBM E-score
GGACCCTA | -0.144
CGGGTAGA | 0.389
CCCGAAGA | 0.403
TCGGCTAA | 0.455
CCCGGACA | 0.264
ACGATTGG | -0.176
ATCGGCAA | 0.366
CGGATCAG | 0.33
AATGTCTG | 0.0612
TACCAAAA | -0.12
ACTCGGGG | 0.286
GAGCCGAA | 0.423
AATCCGGG | 0.306
ACCGAGAA | 0.311
ACATCCGT | 0.348
TCGGCACA | 0.441
TCGGATCA | 0.46
CCGTTCCG | 0.431
ATCGGTAC | 0.329
CCGAAATC | 0.405
TAAGCCGA | 0.392
ACGCTCGG | 0.42
GCTCCAAC | -0.111
ACGGCCCG | 0.284
AAGGTACA | -0.341

Sequence | PBM E-score
TATCCTGA | -0.0875
GGTTCCAA | 0.196
TGATATCA | -0.281
ATGACGGA | 0.217
CGGACAAG | 0.138
ATGCGGAA | 0.332
CGCTTCCG | 0.402
GCTCGGCA | 0.443
GATCGGTA | 0.407
ATTCTCGC | -0.286
CGTTCCAG | -0.0906
CCGACGGA | 0.404
CTTCCGCA | 0.331
CACTCTAA | -0.151
GGGCCGCA | 0.134
CAAAATCA | -0.00631
ACCTCGTC | -0.0708
CGTTACTA | -0.124
CCCGAGAA | 0.44
ACGAAGTA | -0.0487
GCTCGGCC | 0.289
AATGTTTG | -0.0254
